{
  "source": "paper PMC4336329",
  "about": "(PLoS ONE, 2015)",
  "note": "The whole screen tested about 310,000 compounds, of which about 14,000 (4.5%) showed an effect of 50% or more. Effects have a minus sign here. Shown is part of a subset that was picked to be rich in strong results.",
  "data": [
    {"biological_target": "human ether-à-go-go-related gene (hERG) potassium channel (human, UniProt Q12809)", "sequence (Q12809 whole entry, looked up)": "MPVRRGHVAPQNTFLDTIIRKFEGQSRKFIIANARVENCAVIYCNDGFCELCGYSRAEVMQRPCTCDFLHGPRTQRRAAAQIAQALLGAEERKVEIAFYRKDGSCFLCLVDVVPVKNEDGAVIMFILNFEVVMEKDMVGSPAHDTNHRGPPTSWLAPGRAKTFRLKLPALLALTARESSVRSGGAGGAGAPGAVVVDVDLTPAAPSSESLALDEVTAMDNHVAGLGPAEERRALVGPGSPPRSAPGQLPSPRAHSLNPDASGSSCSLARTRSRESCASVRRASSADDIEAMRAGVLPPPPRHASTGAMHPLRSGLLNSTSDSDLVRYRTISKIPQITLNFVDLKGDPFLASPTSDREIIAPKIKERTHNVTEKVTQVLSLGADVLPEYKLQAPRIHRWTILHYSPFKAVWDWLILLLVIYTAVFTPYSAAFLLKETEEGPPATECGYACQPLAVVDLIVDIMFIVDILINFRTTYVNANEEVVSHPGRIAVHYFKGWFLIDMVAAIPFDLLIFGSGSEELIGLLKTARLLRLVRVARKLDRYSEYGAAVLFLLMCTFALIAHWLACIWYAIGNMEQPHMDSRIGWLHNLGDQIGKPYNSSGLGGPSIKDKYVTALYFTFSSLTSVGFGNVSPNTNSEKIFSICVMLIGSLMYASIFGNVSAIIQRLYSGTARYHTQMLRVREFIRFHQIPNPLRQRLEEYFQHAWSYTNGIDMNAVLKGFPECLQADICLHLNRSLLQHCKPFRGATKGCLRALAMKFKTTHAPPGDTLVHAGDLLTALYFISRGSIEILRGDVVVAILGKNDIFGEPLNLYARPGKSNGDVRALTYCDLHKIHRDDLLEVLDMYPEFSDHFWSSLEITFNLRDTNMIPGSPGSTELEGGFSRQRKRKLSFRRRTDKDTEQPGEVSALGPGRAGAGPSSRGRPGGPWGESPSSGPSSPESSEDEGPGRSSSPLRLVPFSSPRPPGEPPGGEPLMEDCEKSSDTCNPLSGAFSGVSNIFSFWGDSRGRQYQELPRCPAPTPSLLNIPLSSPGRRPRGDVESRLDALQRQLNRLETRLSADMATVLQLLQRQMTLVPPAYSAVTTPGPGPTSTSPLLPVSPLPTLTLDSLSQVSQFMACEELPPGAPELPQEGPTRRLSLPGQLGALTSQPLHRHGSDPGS", "test": "primary screen, population patch clamp on CHO cells stably expressing hERG; higher = less effect of the substance", "units": {"hERG current change (%, negative = inhibition) at 10uM": "%"}, "values": [
      {"compound": "C[C@]12CCC3C(CC[C@H]4CCCC[C@]34C)C1CC[C@@]2(O)CNCCO", "note": "(stereo partly shown);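 note: peak tail current of the secondary pulse compared with the same well before compound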", "hERG current change (%, negative = inhibition) at 10uM": 15.6},
      {"compound": "CCN(CC)S(=O)(=O)c1ccc(S(=O)(=O)N2CCC(C(=O)NC3CCN(Cc4ccccc4)CC3)CC2)cc1", "hERG current change (%, negative = inhibition) at 10uM": 14.8},
      {"compound": "C/C(=N\\N=C1\\NC(=O)C(CC(=O)Nc2ccc(Cl)cc2)S1)c1ccco1", "note": "(stereo not shown)", "hERG current change (%, negative = inhibition) at 10uM": 13},
      {"compound": "COCCN(CCOC)C(=O)c1cc2sc3ccccc3c2s1", "hERG current change (%, negative = inhibition) at 10uM": -70.6},
      {"compound": "COC(=O)C1CN(C(=O)COc2cc(C)c(Cl)c(C)c2)c2ccccc2O1", "note": "(stereo not shown)", "hERG current change (%, negative = inhibition) at 10uM": 18.9},
      {"compound": "CCN(CC)S(=O)(=O)c1ccc(Cl)c(NC(=O)COc2ccc3c(C)cc(=O)oc3c2)c1", "hERG current change (%, negative = inhibition) at 10uM": 7.69},
      {"compound": "CC1=C(C(=O)OCC2CCCO2)C(c2ccccc2Cl)NC(=O)N1", "note": "(stereo not shown)", "hERG current change (%, negative = inhibition) at 10uM": 14.1},
      {"compound": "CCOC(=O)C1(CCOC)CCN(Cc2nc(-c3cccs3)oc2C)CC1", "hERG current change (%, negative = inhibition) at 10uM": -30.8},
      {"compound": "O=C1CCCC2=C1C(c1cccs1)n1nc(SCc3ccc(C(=O)O)cc3)nc1N2", "note": "(stereo not shown)", "hERG current change (%, negative = inhibition) at 10uM": 2.81},
      {"compound": "CCc1cc2c(SCC(=O)NCC3CCCO3)ncnc2s1", "note": "(stereo not shown)", "hERG current change (%, negative = inhibition) at 10uM": -1.05},
      {"compound": "COc1ccc(CCNC(=O)c2cc3sccc3n2C)cc1OC", "hERG current change (%, negative = inhibition) at 10uM": -6.67},
      {"compound": "COC(=O)c1cc(S(=O)(=O)NCC2CCN(Cc3ccc(Cl)cc3)CC2)c[nH]1", "hERG current change (%, negative = inhibition) at 10uM": -71.2},
      {"compound": "O=C(Nc1nnc(-c2ccco2)o1)c1cccc(N2C(=O)CCC2=O)c1", "hERG current change (%, negative = inhibition) at 10uM": 7.91},
      {"compound": "COc1ccccc1-c1noc(-c2ccccc2C(=O)Nc2ccccc2)n1", "hERG current change (%, negative = inhibition) at 10uM": 13.9},
      {"compound": "CCn1nnnc1NCc1ccc(N2CCCC2)cc1", "hERG current change (%, negative = inhibition) at 10uM": 3.6},
      {"compound": "Cc1csc(NC(=O)Cc2ccccc2[N+](=O)[O-])n1", "hERG current change (%, negative = inhibition) at 10uM": 8.85},
      {"compound": "Cc1ccc(C(c2sc3nc(C)nn3c2O)N2CCN(c3ccccc3)CC2)cc1", "note": "(stereo not shown)", "hERG current change (%, negative = inhibition) at 10uM": -5.32},
      {"compound": "Cn1c(=O)c2c(nc(N/N=C/c3cccnc3)n2Cc2ccc(F)cc2)n(C)c1=O", "hERG current change (%, negative = inhibition) at 10uM": -16.8},
      {"compound": "COc1ccc(N2CCN(C(=O)Cn3cnc4c3c(=O)n(C)c(=O)n4C)CC2)cc1", "hERG current change (%, negative = inhibition) at 10uM": 5.48},
      {"compound": "CCOCCCNC(=O)c1cc2c(=O)n3cccc(C)c3nc2n1C", "hERG current change (%, negative = inhibition) at 10uM": 12.4},
      {"compound": "CCN(CC)CCN(C(=O)c1ccc(S(=O)(=O)N(CC)c2ccccc2)cc1)c1nc2c(OC)ccc(OC)c2s1.Cl", "hERG current change (%, negative = inhibition) at 10uM": -27},
      {"compound": "Cc1nc2ccccc2c2oc(C(=O)NCCN3CCN(C)CC3)cc12", "hERG current change (%, negative = inhibition) at 10uM": 12.4},
      {"compound": "O=C(NCCN1CCOCC1)c1cccc(S(=O)(=O)N2CCCC2)c1", "hERG current change (%, negative = inhibition) at 10uM": 6.43},
      {"compound": "COC(=O)c1sc2nc(SCC(=O)N(C)c3ccccc3)n(N)c(=O)c2c1C", "hERG current change (%, negative = inhibition) at 10uM": 27.4},
      {"compound": "OC(COc1ccc(OCc2ccccc2)cc1)CN1CCOCC1", "note": "(stereo not shown)", "hERG current change (%, negative = inhibition) at 10uM": -17},
      {"compound": "COCCn1c(=N)c(C(=O)NCCc2ccccc2)cc2c(=O)n3cccc(C)c3nc21", "hERG current change (%, negative = inhibition) at 10uM": -82.9},
      {"compound": "Fc1cccc(C2CC(c3cccc(Br)c3)Nc3nnnn32)c1", "note": "(stereo not shown)", "hERG current change (%, negative = inhibition) at 10uM": -3.02},
      {"compound": "N#C/C=C(/N)N1CCN(c2ccc(Cl)c(Cl)c2)CC1", "hERG current change (%, negative = inhibition) at 10uM": -73.9},
      {"compound": "Cc1ccc(C(=O)NCc2ccccc2CN2CCCC2)cc1S(=O)(=O)N1CCOCC1", "hERG current change (%, negative = inhibition) at 10uM": -61.4},
      {"compound": "Fc1ccccc1CN1CCC(Cc2ccccc2)CC1", "hERG current change (%, negative = inhibition) at 10uM": -24.4},
      {"compound": "CC1CCCC(NC(=O)CCNC(=O)c2ccc(Br)cc2)C1C", "note": "(stereo not shown)", "hERG current change (%, negative = inhibition) at 10uM": -0.231},
      {"compound": "Cc1cc(C)c(NC(=O)CSc2ccc(-c3ccccn3)nn2)c(C)c1", "hERG current change (%, negative = inhibition) at 10uM": 17.9},
      {"compound": "CN(CC(=O)Nc1ccc(F)c(F)c1F)C(=O)CC1OC(=O)c2ccccc21", "note": "(stereo not shown)", "hERG current change (%, negative = inhibition) at 10uM": -27.6},
      {"compound": "S=C(NCCN1CCCCC1)Nc1ccccc1", "hERG current change (%, negative = inhibition) at 10uM": 0.941},
      {"compound": "Cc1cc(N2C(=O)c3ccccc3C2=O)n(C)n1", "hERG current change (%, negative = inhibition) at 10uM": 9.7},
      {"compound": "COc1ccc(-c2cnnn2-c2ccc([N+](=O)[O-])cc2)cc1", "hERG current change (%, negative = inhibition) at 10uM": -64.6},
      {"compound": "Cc1ccc2cccc(Oc3ncnc4sc(C)c(C)c34)c2n1", "hERG current change (%, negative = inhibition) at 10uM": 15.3},
      {"compound": "O=C(O)C(=O)O.c1ccc(CCN(Cc2ccccc2)C2CCN(C3CCCC3)CC2)cc1", "hERG current change (%, negative = inhibition) at 10uM": -77},
      {"compound": "Cc1occc1C(=O)NNC(=S)NCc1ccccc1", "hERG current change (%, negative = inhibition) at 10uM": 6.47},
      {"compound": "CC(C)c1ccccc1OCC(=O)NCC(c1cccs1)N1CCOCC1", "note": "(stereo not shown)", "hERG current change (%, negative = inhibition) at 10uM": -50.2},
      {"compound": "CCC1CCCCN1C(=O)CSc1nc2ccsc2c(=O)n1Cc1ccccc1", "note": "(stereo not shown)", "hERG current change (%, negative = inhibition) at 10uM": -78.3},
      {"compound": "Cc1oc(-c2cccc(Cl)c2)nc1CN1CCC(C(=O)N2CCN(c3ccccc3F)CC2)CC1", "hERG current change (%, negative = inhibition) at 10uM": -69.1},
      {"compound": "CCCCCCNS(=O)(=O)c1ccc(OC)c(OC)c1", "hERG current change (%, negative = inhibition) at 10uM": -11},
      {"compound": "COc1ccc(Nc2nc(Nc3ccc(OC)cc3OC)nc(N3CCN(C)CC3)n2)c(OC)c1", "hERG current change (%, negative = inhibition) at 10uM": -22.6},
      {"compound": "CN1CCN(C(=O)CC2C(=O)NCCN2Cc2ccc(-c3ccccc3)cc2)CC1", "note": "(stereo not shown)", "hERG current change (%, negative = inhibition) at 10uM": 2.25},
      {"compound": "O=[N+]([O-])c1ccc(S(=O)(=O)NCC(c2cccnc2)N2CCc3ccccc3C2)cc1", "note": "(stereo not shown)", "hERG current change (%, negative = inhibition) at 10uM": -35.6},
      {"compound": "Cc1ccc2ncnc(NCCCN3CCOCC3)c2c1", "hERG current change (%, negative = inhibition) at 10uM": -13.6},
      {"compound": "COc1ccc(CNC(=O)CC(C)S(=O)(=O)c2ccc3c(c2)NC(=O)CO3)cc1", "note": "(stereo not shown)", "hERG current change (%, negative = inhibition) at 10uM": 10.1},
      {"compound": "CC(C)c1nc(N2CCN(C(=O)c3ccco3)CC2)c(C#N)c2c1COC(C)(C)C2", "hERG current change (%, negative = inhibition) at 10uM": -71.5}
    ]}
  ]
}
